According to the supplement of paper PMC6555819:

Key:
Test in all cases: PBM binding z-score (relative to random genomic background probes); higher = stronger binding; sequences stand for … in GC…GCGATTGACAGCGTAGAATGAAGG
[1] = test system: RARb homodimer (NR concentration 270 nM)
Procedure, shortened: (§1)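 Ligand-free nuclear receptor dimers were bound for 1 h to custom Agilent 4×180K protein-binding microarrays. Detection used antibodies against each partner (one per run). Binding z-scores rest on regression-normalized fluorescence, with random background probes as the reference.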

[2] = test system: RARg:RXRa (NR concentration 270 nM, RXRa partner concentration 90 nM)
Procedure, shortened: as §1

[3] = test system: RARg homodimer (NR concentration 270 nM)
Procedure, shortened: as §1

[4] = test system: RXRa DBDmut IVT, anti-RXR (DBD mutation: RXRa K156A/R161A, NR concentration 90 nM)
Procedure, shortened: as §1

[5] = test system: RXRa homodimer (NR concentration 180 nM)
Procedure, shortened: as §1

[6] = test system: THRa:RXRa (NR concentration 90 nM, RXRa partner concentration 90 nM)
Procedure, shortened: as §1

[7] = test system: THRa homodimer (NR concentration 90 nM)
Procedure, shortened: as §1

[8] = test system: VDR homodimer (NR concentration 270 nM)
Procedure, shortened: as §1

| Sequence | PBM binding z-score [1] | PBM binding z-score [2] | PBM binding z-score [3] | PBM binding z-score [4] | PBM binding z-score [5] | PBM binding z-score [6] | PBM binding z-score [7] | PBM binding z-score [8] |
| --- | --- | --- | --- | --- | --- | --- | --- | --- |
| CGTCCAAGGTCAATGGTCAGTGAAGAGATGACGG | 4.04 | 5.46 | 6.07 | 3.36 | 4.67 | 3.6 | 2.11 | 2.25 |
| ATGTCTAGGTAAAAGTTCAGTGAATCCCGAGGAT | 2.32 | 1.91 | 1.91 | 0.508 | 1.57 | 1.11 | 0.0268 | 0.949 |
| CCGACTGTGGCATAAGGTTACCATAAGCCAGCCC | 1.24 | 0.6 | 0.353 | 0.486 | 0.923 | 2.37 | 1.7 | -0.189 |
| TGAATGAGGTTATAAGATGAGGGAACGTTGCAAA | 0.278 | 1.31 | 1.12 | 0.817 | 1.76 | 1.77 | 0.282 | 0.388 |
| ACAGCCAGGTGAGTGAAGGTAACTCAGCTGGACG | -0.424 | -0.155 | -0.0105 | -0.98 | -0.177 | 1.46 | -0.534 | -0.751 |
| GCTAGCAGGCCATTTGGTTCACTCAATGACGGGC | -0.301 | -0.115 | -0.168 | 0.552 | -0.107 | -0.195 | -0.949 | 1.2 |
| ATCTCTAGGTAACCAAGTTCAGTGAATGCCGAAC | 1.52 | 0.894 | 0.853 | 0.991 | 0.572 | 1.6 | 0.96 | 2.99 |
| CGAACTAGGTCAGATCAGGACAGTGAAGGATGAT | 2.33 | 2.68 | 4.03 | 0.645 | 1.52 | 4.73 | 1.25 | -0.038 |
| GCATATAGGTAATACTAGGTGAAAGTCCGATTGT | 0.423 | 0.466 | 0.359 | 0.563 | 0.745 | 3.45 | 0.246 | 0.235 |
| TAGCCTAGGTCATTCAGTGGCCAGTATAGAAAGC | 2.59 | 4.43 | 3.96 | 1.92 | 2.63 | 2.55 | 0.351 | 1.24 |
| TTACCAAGGTGAAAGATCGTTGATGCACGCCTTG | 0.0757 | 0.744 | 0.398 | -0.161 | 1.06 | 1.42 | 0.109 | -0.339 |
| ATCTCTAGGTAAATATAGTTCAGTGAATGCAAAT | 1.1 | 1.03 | 1.14 | 0.551 | 0.623 | 1.05 | 0.0877 | 1.2 |
| GTTTACGGGTCAAAGGTTATAGCATGAATAGAAT | 3.41 | 6.91 | 5.26 | 2.06 | 9.23 | 3.94 | 0.0413 | 1.99 |
| TCATATAGGTAAAAGGTGAGAGTCGGTGTGGTAA | 1.5 | 1.39 | 0.67 | 1.49 | 2.55 | 1.26 | 0.546 | 0.255 |
| TCATATAGGTAAAAGGTGACAGTCGGTGTGGTAA | 1.71 | 1.48 | 0.836 | 1.66 | 2.28 | 1.4 | 0.394 | 0.0898 |
| ATCACTAGGTAACCAAGTTCAGTGAATGCCGAAC | 1.26 | 0.732 | 0.632 | 0.466 | 0.53 | 1.32 | 0.313 | 2.41 |
| GCTACTAGGTCAGGTTGGTCAGCTAACGGGTACG | 2.98 | 2.63 | 3.84 | 0.551 | 1.24 | 1.85 | 1.16 | 0.983 |

| Sequence | PBM binding z-score [1] | PBM binding z-score [2] | PBM binding z-score [3] | PBM binding z-score [4] | PBM binding z-score [5] | PBM binding z-score [6] | PBM binding z-score [7] | PBM binding z-score [8] |
| --- | --- | --- | --- | --- | --- | --- | --- | --- |
| TATACAGGGTCAAAGGCCAGAGCACGAATGTCGA | 3.57 | 5.66 | 5.23 | 3.1 | 6.87 | 3.46 | 0.672 | 2.9 |
| CAGAGTAGGTTATGGGGCATTCAGGCAACGGTGA | 1.24 | 0.814 | 0.945 | -0.321 | 0.947 | 0.691 | 0.428 | 0.315 |
| AGAATGAGGTTACCAAAGATTAGGGAAACGCTTG | 0.628 | 1.99 | 1.59 | 0.929 | 2.53 | 2.69 | 0.581 | 0.29 |
| ACAAACAGGTGATGAAGGTAACTCAGGCTATCAT | 0.731 | 0.443 | 0.626 | 0.298 | 0.602 | 1.19 | 0.203 | 0.203 |
| CCTAGCAGGCCAAGCTGGGTCACTCAAGGCTTGA | 2.2 | 1.64 | 1.65 | -0.265 | 1.17 | 3.28 | -0.143 | -0.334 |
| CCTACTGGGCCATCAGGTCATTGATATCAACGTT | 2.73 | 2.15 | 2.21 | 0.377 | 1.17 | 3.14 | 3.21 | 1.66 |
| TAGCCTAGGTCAGGGGCCAGTATACCACGCGAAC | 2.47 | 3.16 | 3.82 | -0.891 | 2.16 | 1.91 | 0.583 | -0.245 |
| AATACAGGGTCATGGTAGGCCAGAGTACGCACAG | 3.69 | 5.54 | 4.93 | 3.15 | 6.91 | 4.38 | 1.95 | 3.24 |
| CCTTTCGGGTCACTCCAGGTTATAGCATCGGAGT | 3.43 | 4.46 | 4.55 | 2.36 | 4.03 | 5.16 | 3.18 | 1.87 |
| TATACAGGGTCAAAGGCCAGTGTACGAATGTCGA | 3.45 | 5.7 | 5.08 | 2.97 | 7.04 | 3.57 | 0.905 | 2.75 |
| TCATATAGGTAAAGGTGAAACTCGAACGATATGA | 1.6 | 1.84 | 1.54 | 0.648 | 2.47 | 1.57 | -0.601 | -0.375 |
| GCGACTGGGGTATCAGCAGGTTACCATAACTTAA | 0.852 | 0.223 | -0.199 | -0.351 | 0.229 | 1.82 | -0.0503 | -0.333 |
| CCGAGTAGGTTATGGGGCGTTCAGGCAACGGTGA | 0.761 | 0.491 | 0.0403 | -0.298 | 0.251 | 0.608 | 0.402 | 0.062 |
| TAACCTAGGTCATGCGGGCCAGTATAGTGTCGGC | 3.44 | 4.53 | 4.39 | 1.15 | 3.58 | 3.32 | 1.23 | 1.05 |
| CGGACTAGGTCAAGGACAGTGAATCTCCGCACGC | 2.94 | 3.54 | 4.28 | 1.29 | 2.33 | 2.8 | 2.06 | -0.118 |
| ACTACTAGTTGAGACGAGGGCAACCGATAGGTTG | 1.18 | 0.816 | 0.767 | 0.00344 | 0.506 | 2.46 | 0.219 | 0.599 |
| AGAACGAGGGCGATGAGTTGATAGCACGGGTGGC | -0.239 | -0.0988 | 0.302 | 1.06 | 0.298 | -0.0851 | -0.71 | 2.17 |
